Experimental findings from PubChem BioAssay (EPA / NIEHS) are described below.

Results filed as inconclusive are left out. The source made the active and inactive calls. How the source made its calls: active means hit-call score of the fitted dose curve at least 0.9, where 1 is the maximum; inconclusive means response in the unintended direction; inactive means score below 0.9.

A short description of the assay: ATG_M_32_TRANS: Attagene TRANS-FACTORIAL HepG2 Assay for M32 Transcription Factor (Internal Marker) (AID 2282984).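 Further: transcript level of a background control reporter unit measured by RT-PCR and capillary electrophoresis.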 The note with it: HepG2 Attagene TRANS M32 internal marker reporter. The essentials: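 HepG2 cells transiently transfected with GAL4-UAS reporter units, dosed for 24 hours. Reporter mRNA quantified by RT-PCR, 6-FAM labelling, HpaI digestion and capillary electrophoresis; internal-marker signal fitted upward relative to DMSO.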
As for `Cc1occc1C(=O)Nc1ccc(C(=O)N2CCC(F)(F)/C(=C\C(=O)N3CCC(N4CCCCC4)CC3)c3ccccc32)cc1`, the outcome was inactive.

Take `O=C(O)c1ccccc1-n1cc(C(=O)O)c(=O)c2cc(Nc3c(F)cc(F)cc3Cl)c(Cl)cc21`: the compound was classed as inactive.

For `CCCCOC(=O)c1ccc(O)cc1`, the call was inactive.

Regarding `O=C(O)Cc1cc(I)c(Oc2ccc(O)c(I)c2)c(I)c1`, the compound was classed as inactive.

For the compound `CC[C@@H]1C[C@H](N(Cc2cc(C(F)(F)F)cc(C(F)(F)F)c2)C(C)=O)c2cc(C(F)(F)F)ccc2N1C(=O)OC(C)C`, the outcome was inactive.

Regarding `Cc1oc2c(NC(=O)c3c(Cl)cccc3Cl)cccc2c1C(C)(C)O`, the result was inactive.

Regarding `CC(=O)N1CCN(c2ccc(OC[C@H]3CO[C@](Cn4ccnc4)(c4ccc(Cl)cc4Cl)O3)cc2)CC1`, the compound was called inactive.

As for `CCCCCCCCOC(=O)c1cc(O)c(O)c(O)c1`, the outcome was inactive.

Consider `Cc1cn([C@H]2C[C@H](N=[N+]=[N-])[C@@H](CO)O2)c(=O)[nH]c1=O`, for which the call was inactive.

Turning to `O=C1O[C@H]([C@@H](O)CO)C(O)=C1O`, the result was inactive.

With `Oc1ccc2ccccc2c1`, the compound was classed as inactive.

Turning to `O=C(Nc1ccc(Cl)cc1)Nc1ccc(Cl)c(Cl)c1`, the compound was classed as inactive.

In the case of `O=CCCCC=O`, the result was inactive.

Regarding `Cc1c2ccccc2c(C)c2c1ccc1ccccc12`, the call was inactive.

Consider `CCCCCCCCCCCC[N+](C)(C)C`, for which the outcome was inactive.

As for `NC(=O)c1nc(-c2cccc(-c3cc(F)ccc3OCC(F)(F)C(F)(F)F)c2)n[nH]1`, the call was inactive.

`CC(C)(C)c1csc(-c2cc3cc(OCc4ccccc4CC(=O)O)ccc3o2)n1`: the call was inactive.

Take `CC/C(=C(/CC)c1ccc(O)cc1)c1ccc(O)cc1`: the compound was called inactive.

On to `COCC(C)OCC(C)OCC(C)O` (centres undefined), for which the outcome was inactive.

Take `CN1C(=O)N(c2ccccc2Br)Cc2cnc(Nc3ccc4c(c3)OCC(CO)O4)nc21` (centres undefined): the call was inactive.

For the compound `c1ccc(C[n+]2cccc3ccccc32)cc1`, the compound was called inactive.

As for `CCN(Cc1cccnc1)C(=O)c1cccc(Cl)c1[C@]1(C)C(=O)N(Cc2ccc(OC)cc2OC)c2ccc(Cl)cc21`, the result was inactive.

As for `COc1cccc([C@H](O)C2CCN(CCc3ccc(F)cc3)CC2)c1OC`, the call was inactive.

`O=C1CCC(C2CCCCC2)CC1`: the call was inactive.

In the case of `CCO[Si](CCCNC(N)=O)(OCC)OCC`, the call was inactive.

`Cc1ccc2oc(CN(Cc3ccccc3)C(=O)Nc3c(F)cc(F)cc3F)c(-c3ccc(Cl)cc3)c2c1`: the compound was called inactive.

With `CC(C)(c1cc(Br)c(O)c(Br)c1)c1cc(Br)c(O)c(Br)c1`, the outcome was inactive.

For `C[C@]12CC[C@@H]3c4ccc(O)cc4CC[C@H]3[C@@H]1CC[C@H]2O`, the call was inactive.

On to `CCCCOC(=O)CC(CC(=O)OCCCC)(OC(C)=O)C(=O)OCCCC`, for which the outcome was inactive.
